AmpC inh no det = blocks E. coli AmpC beta-lactamase in absence of detergent | AmpC nitrocefin hydrolysis, absorbance 480 nm, no detergent | Potency, µM (highest dose often 28.7 µM), for inactives: at the top dose activity change, negative = inhibition | hit rate 1.8% among 71,000 | AID 585; further: % of control where 0% means no effect
Target sequence (P00811 whole entry, looked up): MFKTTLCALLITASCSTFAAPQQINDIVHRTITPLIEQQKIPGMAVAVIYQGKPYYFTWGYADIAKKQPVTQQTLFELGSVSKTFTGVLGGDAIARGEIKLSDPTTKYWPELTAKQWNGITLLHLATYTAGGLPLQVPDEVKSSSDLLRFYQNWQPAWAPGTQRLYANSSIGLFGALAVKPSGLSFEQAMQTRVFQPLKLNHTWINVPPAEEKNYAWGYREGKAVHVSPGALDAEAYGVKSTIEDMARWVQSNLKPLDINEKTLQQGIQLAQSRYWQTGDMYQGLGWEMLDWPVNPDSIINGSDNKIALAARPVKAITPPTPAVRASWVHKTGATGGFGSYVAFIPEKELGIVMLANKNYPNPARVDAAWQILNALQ
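AmpC in 20 mM phosphate buffer pH 7.0 was preincubated 15 min at room temperature with compounds. Nitrocefin (800 uM stock) was then added and hydrolysis followed at 480 nm every 20 s for 4 min.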
Anthrax LT inh = blocks cellular internalization of anthrax lethal toxin; Cells, anthrax lethal toxin internalization, FRET ratio (460/530); Potency, µM (doses to about 40 µM), for inactives: at the highest dose activity change, negative = inhibition, actives largely listed as inhibitors; hit rate 0.67% among 70,000; AID 912; further: on the % scale 0 is the no-effect control and ±100 the full control effect; nearly all actives have a fitted effect of over 50% in size
SmPrx2 inh = inhibitors of Schistosoma mansoni peroxiredoxin 2 | S. mansoni Prx2 activity coupled to TGR/GSH (TGR is thioredoxin glutathione reductase), NADPH fluorescence loss, qHTS | Potency, µM | hit rate 0.07% among 65,000
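Prx2 inhibition was measured as reduced NADPH consumption when electrons flowed from NADPH through TGR and glutathione to Prx2 and H2O2. Plates were read kinetically over 8 min; enzyme reagents were held at 4 deg C during dispensing.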
AmpC inh det = blocks E. coli AmpC beta-lactamase in presence of detergent | hit rate 0.09% among 71,000 | AID 584 | purified AmpC, nitrocefin hydrolysis with detergent | P00811 | Potency, µM (titrated, usually from 28.7 µM), for inactives: at the top dose activity change, negative = inhibition; active means well fitted curve in the direction sought with a large enough effect; inconclusive means small, poorly fitted or top-dose-only effect; further: on the % scale 0 is the no-effect control and ±100 the full control effect
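E. coli AmpC (5.3 nM) in 20 mM phosphate pH 7.0 with 0.01% Triton X-100, preincubated 15 min RT with compound; nitrocefin (2 uL of 800 uM stock) hydrolysis followed by 480 nm absorbance every 20 s over 4 min.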
An asterisk follows results filed as active; ? = inconclusive; . = not tested or not shown; ! = not active in a repeat; [ ] = dose if it differs, or a comment. An excerpt weighted towards active compounds, which were near 2.4% of everything screened. Unless noted, the call rests on the fitted dose curve. Potency means the concentration at half of the fitted maximal effect.

SMILES | AmpC inh no det | Anthrax LT inh | SmPrx2 inh | AmpC inh det
O=C(c1ccncc1)N1CCC2(CC1)CCN(C(c1ccccc1)c1ccccc1)CC2 | 99% | ? | >57 | -2%
CCOC(=O)N1CCN(c2c(NCCCN(C)c3ccccc3)c(=O)c2=O)CC1 | 4µM*[single pt active] | -1% | >57 | 12%
COC(=O)C(C(C)=O)C(=O)C(Cc1ccccc1)NC(=O)OCc1ccccc1 (configuration not stated) | . | -12%[8 µM] | . | .
O=C(Cn1ncc2c(=O)oc3ccccc3c21)NCCCN1CCCC1=O | 4µM*[single pt active] | -9% | >57 | 11%
O=c1cc(-c2ccc(O)c(O)c2)oc2cc(O[C@@H]3O[C@@H](CO)[C@@H](O)[C@@H](O)[C@H]3O)cc(O)c12 | -10% | ? | >26 | -1%
COc1cccc(C2=NOC(C(=O)Nc3cc(C)nn3-c3ccccc3)C2)c1OC (configuration not stated) | 4µM*[single pt active] | ? | >57 | 11%
O=C=Nc1ccc(Cl)c(Cl)c1 | ? | 16µM* | . | 13%
C=C(C)[C@@H]1CN[C@H](C(=O)O)[C@H]1CC(=O)O | -7% | 2% | >57 | -1%
CCOC(=O)C1CCN(c2c(N3CCN(c4ccccc4OC)CC3)c(=O)c2=O)CC1 | 11% | -6% | >57 | 7%
CCOC(=O)c1sc(NC(=O)CSc2nnc(-c3ccco3)n2CC)c(C(=O)OCC)c1C | 86% | 10µM* | >57 | 11%
CCNc1ncc2nc(-c3ccc(Cl)cc3)c(=O)n(CCC#N)c2n1 | -8% | ? | >57 | 2%
c1ccc(-c2ccc(-c3nc(-c4ccccn4)no3)cc2)cc1 | 44% | 3.2µM* | . | 12%
NC(=O)c1ccsc1NC(=O)c1nc(-c2ccccc2)n(-c2ccccc2)n1 | -24% | 10µM* | ? | -1%
CN(C)c1ccc(NC(=O)c2ccc(COc3cccc(Cl)c3)o2)cc1 | 16% | 10µM* | >57 | 9%
O=C(CSc1nc2ccccc2s1)c1sc2sc3ccccc3[n+]2c1O | 4µM*[single pt active] | ? | >57 | -7%[5.75 µM]
O=C1[C@@H]2C=CC=CC2=NC(=S)N1CCN1CCC(=C(c2ccc(F)cc2)c2ccc(F)cc2)CC1 | 6.3µM* | 16% | >57 | -4%
O=C(Cn1c(=O)oc2cc(S(=O)(=O)N3CCCCCC3)ccc21)NC1CCCCC1 | 4µM*[single pt active] | -16% | >57 | 11%
Cc1cccc(-c2nc(CS(=O)CC(=O)N3CCCCC3)c(C)o2)c1 (configuration not stated) | 4µM*[single pt active] | -3% | >57 | 16%
CCOC(=O)N1CCC(NC(=O)c2cc3c(-c4ccc(Cl)cc4)nn(C)c3s2)CC1 | 4µM*[single pt active] | -2% | >57 | 11%
CCOC(=O)C1CCCN(c2c(NCCN(C)Cc3ccccc3)c(=O)c2=O)C1 (configuration not stated) | 4µM*[single pt active] | -13% | >57 | 13%
Cc1ccc2nc(NC(=O)CNS(=O)(=O)c3ccc(Br)s3)sc2c1 | -23% | ? | >57 | 9%
CCCC[C@@H]1C[C@H]1C(NP(=O)(c1ccccc1)c1ccccc1)c1ccc(Cl)cc1 (some centres not stated) | 21% | -22% | >57 | -6%
N#Cc1ccc(CN2CCCC3(CCN(C(=O)c4csnn4)CC3)C2)cc1 | 31% | 18% | >57 | 1%
Cc1ccc(CNC(=O)c2cc3c(-c4ccc(Cl)cc4)nn(C)c3s2)o1 | 4µM*[single pt active] | -8% | >57 | 16%
CCC1(CC)C(=O)NC(=NCCc2c[nH]c3ccccc23)NC1=O | 5% | ? | >57 | -1%
SMILES | AmpC inh no det | Anthrax LT inh | SmPrx2 inh | AmpC inh det
Cc1ccc2c(c1)NC(=O)C(CC(=O)NC1CCCCC1C)O2 (configuration not stated) | 4µM*[single pt active] | -5% | >57 | 13%
CN1CCC(=C2c3ccccc3C=Cc3ccccc32)CC1 | 71% | 7.9µM* | >57 | -2%
CCc1ccc(C2C(C#N)=C(N)SC(N)=C2C#N)s1 | -22% | 10µM* | >57 | 1%
CCOC(=O)CN1C(=O)c2ccccc2C1=O | 23% | -12% | >57 | -1%
CCN(CC)CCCN(C(=O)c1cccs1)c1nc(-c2ccc(OC)cc2)cs1 | 103% | 10µM* | >57 | -7%
CC(C)CNc1oc(-c2ccc(F)cc2)nc1C#N | 4µM*[single pt active] | ? | >57 | 6%
C[C@H]1COC(=O)[C@H](Cc2ccccc2)NC(=O)[C@@H](C)COC(=O)[C@H](Cc2ccccc2)NC1=O | . | 1%[1.6 µM] | . | .
COc1cc(-c2nc(-c3cccc(C)c3)no2)cc(OC)c1OC | 68% | ? | . | -1%
CCC(C)NC(=O)c1cn(CC)c2ccc(S(=O)(=O)N(C)C)cc2c1=O (configuration not stated) | 86% | 5% | >57 | 8%
Nc1nc(N)c(CCCCc2ccccc2)c(N)n1 | -11%[5.75 µM] | -4%[8 µM] | >57 | -4%[5.75 µM]
O=C(Nc1cnn(Cc2ccc(Cl)cc2Cl)c1)c1noc2c1CCCC2 | 4µM*[single pt active] | ? | >57 | 13%
COC(=O)[C@@]1(Cc2ccc(OC)cc2)[C@H]2c3cc(C(=O)N4CCCC4)n(CCc4ccc(O)c(OC)c4)c3C[C@H]2CN1C(=O)c1ccccc1 | 172% | ? | >57 | -1%
O=C(CC1Oc2ccccc2NC1=O)NCc1ccccc1 (configuration not stated) | -3% | -10% | >57 | 5%
O=C(c1ccc(N2CCCCS2(=O)=O)cc1)N1CCN(c2ccc(N3CCOCC3)nn2)CC1 | 4µM*[single pt active] | -10% | >57 | 12%
COc1ccc(OC)c(Nc2nc(-c3cccs3)cs2)c1 | 4% | ? | >57 | 13%
COc1ccccc1S(=O)(=O)Cc1ccc(C(=O)NCCN2CCCC2)o1 | 2% | -1% | >57 | 0%
COc1cc2nc(N3CC=[N+](C(=O)c4ccco4)CC3)nc(N)c2cc1OC | 9% | -4% | >57 | -4%
Cc1oc(-c2cccc(Cl)c2)nc1CN1CCC(C(=O)NCc2ccco2)CC1 | 77% | ? | >57 | -2%
CC(C)NC(=O)[C@@H]1C[C@H]1[C@@H](NC(=O)OCc1ccccc1)c1ccccc1 | 62% | -4% | . | 19%
CC1(C(=O)NCc2cccnc2)CCC(=O)N1Cc1cccs1 (configuration not stated) | 4µM*[single pt active] | 0% | >57 | 14%
CCOC(=O)N1CCN(c2c(Nc3cc(C)[nH]n3)c(=O)c2=O)CC1 | 2.5µM*[single pt active] | -5% | ? | 12%
CNc1ccnc(-c2ccccc2C(F)(F)F)n1 | 6% | 2% | >57 | 9%
CC(C)Cc1cc(C(=O)NCCN2CCOCC2)no1 | 4µM*[single pt active] | -2% | >57 | 12%
Cc1cc(/C=N/n2cnnc2)c(C)n1-c1cccc(Cl)c1 | 52% | 12% | . | -3%
FC(F)(F)c1cccc(Cl)c1 | -11% | 6% | . | 8%
Cc1cc(C)cc(NC(=O)CSc2nnc(Cn3c(=O)sc4ccccc43)n2C)c1 | 4µM*[single pt active] | -1% | >57 | 9%
CCC(=O)c1ccc(OCC(O)CN2CCOCC2)cc1 (configuration not stated) | 17% | 3% | >57 | -3%
O=C(Cn1ncc2c(=O)oc3ccccc3c21)NC1CC1 | 0% | -8% | >57 | -1%
CC(=O)C1=C(C)NC(SCC(=O)c2cc(Cl)ccc2Cl)=C(C#N)C1c1ccco1 (configuration not stated) | ? | 10µM* | . | -3%
Cc1ccc2c(c1)c(-c1ccccc1)nc1nncn12 | 2.5µM*[single pt active] | ? | >57 | 14%
